According to PubChem BioAssay:
Calls of active or inactive are those of the source.

Tests used:
[1] = binders of probe aFSTL3 on microarray, primary screen, stem cell growth factor project, biochemical, small-molecule microarray, fluorescence 635/667 (AID 1064); settings: higher = more signal;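 also: measures binding of the biotinylated anti-FSTL3 antibody to printed compounds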
[2] = binders from COS7 lysate, DM2A8 probe, primary screen, torsin A project, cell lysate, small-molecule microarray, fluorescence 635/667 (AID 1065); settings: higher = more signal, COS7 lysate expressing mutant human TOR1A
[3] = binders of probe aFGF2 on microarray, primary screen, stem cell growth factor project, biochemical, small-molecule microarray, fluorescence 635/667 (AID 1067); settings: higher = more signal;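 also: measures binding of biotinylated aFGF2 protein to printed compounds on slides; z-score merges feature fluorescence and signal-to-noise across triplicate slides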
[4] = binders of probe aFGF10 on microarray, primary screen, stem cell growth factor project, biochemical, small-molecule microarray, fluorescence 635/667 (AID 1071); settings: higher = more signal;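 also: score merges 667 nm spot intensity and signal to noise from triplicate slides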
[5] = molecular target: Neurogenic locus notch homolog protein 2 (Homo sapiens) (UniProt Q04721); assay: Notch2 binders on small-molecule microarrays, primary screen, biochemical, small-molecule microarray, 635 nm fluorescence, stem cell growth factors (AID 1073); settings: Notch2 binding, higher = more signal
Neurogenic locus notch homolog protein 2 (Homo sapiens), sequence (Q04721 whole entry, looked up, canonical isoform): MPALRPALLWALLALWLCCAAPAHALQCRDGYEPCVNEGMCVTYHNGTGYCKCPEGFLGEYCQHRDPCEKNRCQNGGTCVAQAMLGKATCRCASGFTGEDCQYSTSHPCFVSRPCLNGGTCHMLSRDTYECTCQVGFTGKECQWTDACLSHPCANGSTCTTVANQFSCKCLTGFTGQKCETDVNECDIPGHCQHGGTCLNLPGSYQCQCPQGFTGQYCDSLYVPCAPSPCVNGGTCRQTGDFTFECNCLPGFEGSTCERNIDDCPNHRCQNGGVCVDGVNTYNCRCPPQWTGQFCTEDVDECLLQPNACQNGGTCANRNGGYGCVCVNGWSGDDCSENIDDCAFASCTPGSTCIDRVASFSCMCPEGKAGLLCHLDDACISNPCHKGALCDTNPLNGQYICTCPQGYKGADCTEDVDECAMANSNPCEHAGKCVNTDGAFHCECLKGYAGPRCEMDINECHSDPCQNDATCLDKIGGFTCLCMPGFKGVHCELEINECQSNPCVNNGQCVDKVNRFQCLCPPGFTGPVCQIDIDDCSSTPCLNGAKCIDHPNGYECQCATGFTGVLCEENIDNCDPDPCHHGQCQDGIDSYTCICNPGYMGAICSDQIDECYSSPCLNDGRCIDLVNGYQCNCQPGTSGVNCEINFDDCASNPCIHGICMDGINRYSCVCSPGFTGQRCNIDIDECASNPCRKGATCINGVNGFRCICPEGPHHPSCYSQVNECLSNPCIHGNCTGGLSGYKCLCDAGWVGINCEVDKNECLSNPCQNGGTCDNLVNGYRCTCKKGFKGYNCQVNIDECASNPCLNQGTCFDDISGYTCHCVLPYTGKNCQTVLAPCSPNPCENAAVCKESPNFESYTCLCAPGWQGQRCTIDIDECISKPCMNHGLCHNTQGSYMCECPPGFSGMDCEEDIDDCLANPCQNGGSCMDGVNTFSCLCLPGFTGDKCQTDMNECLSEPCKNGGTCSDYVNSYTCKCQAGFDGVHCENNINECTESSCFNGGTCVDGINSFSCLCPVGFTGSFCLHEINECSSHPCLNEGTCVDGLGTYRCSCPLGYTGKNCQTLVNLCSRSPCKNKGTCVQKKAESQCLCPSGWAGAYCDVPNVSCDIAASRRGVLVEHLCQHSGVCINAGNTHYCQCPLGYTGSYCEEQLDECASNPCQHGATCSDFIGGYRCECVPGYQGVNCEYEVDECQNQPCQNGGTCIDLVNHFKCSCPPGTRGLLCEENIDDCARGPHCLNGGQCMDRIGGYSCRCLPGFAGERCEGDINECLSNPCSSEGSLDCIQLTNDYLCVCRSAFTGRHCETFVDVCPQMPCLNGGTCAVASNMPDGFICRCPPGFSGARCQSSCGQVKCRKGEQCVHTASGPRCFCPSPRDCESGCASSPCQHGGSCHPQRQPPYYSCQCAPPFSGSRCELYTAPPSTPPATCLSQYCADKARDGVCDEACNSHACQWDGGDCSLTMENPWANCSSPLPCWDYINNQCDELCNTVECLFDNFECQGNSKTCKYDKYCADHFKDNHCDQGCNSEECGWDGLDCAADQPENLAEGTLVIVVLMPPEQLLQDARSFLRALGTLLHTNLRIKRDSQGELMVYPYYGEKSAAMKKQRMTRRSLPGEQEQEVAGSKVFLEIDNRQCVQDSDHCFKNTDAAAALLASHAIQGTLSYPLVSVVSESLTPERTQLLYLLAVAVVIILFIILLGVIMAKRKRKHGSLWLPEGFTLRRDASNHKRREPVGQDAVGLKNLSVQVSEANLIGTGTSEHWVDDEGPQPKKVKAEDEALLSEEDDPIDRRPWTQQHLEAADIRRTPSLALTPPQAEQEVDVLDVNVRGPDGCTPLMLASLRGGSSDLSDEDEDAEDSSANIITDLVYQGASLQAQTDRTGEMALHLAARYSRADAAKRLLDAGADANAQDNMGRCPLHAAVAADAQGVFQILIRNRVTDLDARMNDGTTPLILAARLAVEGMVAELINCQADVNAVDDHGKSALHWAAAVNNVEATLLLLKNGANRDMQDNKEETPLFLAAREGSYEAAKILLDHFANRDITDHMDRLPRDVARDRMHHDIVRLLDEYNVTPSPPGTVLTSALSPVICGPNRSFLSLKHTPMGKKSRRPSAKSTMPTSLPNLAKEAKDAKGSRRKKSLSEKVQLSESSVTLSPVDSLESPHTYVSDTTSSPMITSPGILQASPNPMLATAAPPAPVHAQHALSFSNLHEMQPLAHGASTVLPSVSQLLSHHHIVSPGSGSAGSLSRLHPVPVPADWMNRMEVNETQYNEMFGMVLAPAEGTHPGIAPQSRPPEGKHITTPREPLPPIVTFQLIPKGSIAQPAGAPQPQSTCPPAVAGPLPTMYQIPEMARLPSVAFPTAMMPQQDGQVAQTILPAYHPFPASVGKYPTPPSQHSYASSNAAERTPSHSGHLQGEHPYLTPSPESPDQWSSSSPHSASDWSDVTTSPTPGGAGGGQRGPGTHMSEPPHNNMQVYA

[6] = molecular target: Pro-neuregulin-1, membrane-bound isoform (Homo sapiens) (UniProt Q02297); assay: NRG1 binders on small-molecule microarrays, primary screen, psychiatric disease protein project, biochemical, small-molecule microarray, fluorescence 635/667 (AID 1075); settings: NRG1 binding, 635 nm fluorescence, higher = more signal;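 also: score combines 667 nm spot fluorescence with signal to noise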
Pro-neuregulin-1, membrane-bound isoform (Homo sapiens), sequence (Q02297 whole entry, looked up, the tested form may be a part, canonical isoform): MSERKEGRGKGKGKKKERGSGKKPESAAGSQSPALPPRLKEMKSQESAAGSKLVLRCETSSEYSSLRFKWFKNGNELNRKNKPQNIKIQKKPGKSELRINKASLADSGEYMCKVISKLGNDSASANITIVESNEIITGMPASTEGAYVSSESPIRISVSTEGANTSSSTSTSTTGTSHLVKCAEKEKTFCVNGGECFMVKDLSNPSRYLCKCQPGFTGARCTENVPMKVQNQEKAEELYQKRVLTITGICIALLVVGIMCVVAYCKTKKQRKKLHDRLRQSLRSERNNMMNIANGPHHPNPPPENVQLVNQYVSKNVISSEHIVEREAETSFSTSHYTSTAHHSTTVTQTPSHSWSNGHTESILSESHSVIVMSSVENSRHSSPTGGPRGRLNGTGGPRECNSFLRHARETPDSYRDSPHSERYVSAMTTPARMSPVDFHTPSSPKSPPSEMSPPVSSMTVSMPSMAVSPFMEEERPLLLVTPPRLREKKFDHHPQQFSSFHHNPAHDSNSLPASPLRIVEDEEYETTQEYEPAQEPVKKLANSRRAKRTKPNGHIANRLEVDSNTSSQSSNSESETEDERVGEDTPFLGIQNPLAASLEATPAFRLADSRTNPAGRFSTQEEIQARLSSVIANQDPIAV

[7] = system: Neuregulin-1 EGF-like domain; assay: binders of neuregulin-1 EGF-like domain, primary screen, biochemical, small-molecule microarray, 635 nm fluorescence (AID 1081); settings: small-molecule microarray binding, higher = more signal;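 also: binding of the protein to compounds printed on small-molecule microarray slides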
[8] = FRG1 promoter luciferase signal modulators, primary screen, FRG1 inhibition for FSHD, cell-based, C2C12 myotubes, firefly/Renilla luciferase, luminescence (AID 1084); settings: higher = more signal, called active from +8 up or from −8 down
[9] = binders of probe aFST on microarray, primary screen, stem cell growth factor project, biochemical, small-molecule microarray, fluorescence 635/667 (AID 1086); settings: higher = more signal;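 also: score merges 667 nm fluorescence with signal-to-noise of each printed compound spot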
[10] = binders of probe aHhip on microarray, primary screen, stem cell growth factor project, biochemical, small-molecule microarray, fluorescence 635/667 (AID 1087); settings: higher = more signal;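 also: score merges spot fluorescence at 667nm with spot signal to noise ratio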
[11] = system: PRMT1 (protein arginine N-methyltransferase 1); assay: PRMT1 binders on small-molecule microarrays, primary screen, biochemical, small-molecule microarray, 635 nm fluorescence (AID 1088); settings: small-molecule microarray binding, higher = more signal;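 also: binding of Prmt1 protein to compounds spotted on small-molecule microarray slides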
[12] = yeast growth modulation, basal conditions, primary screen, YJM789 clinical isolate, OD600, 24 h (AID 1089);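 also: growth of clinical yeast isolate S. cerevisiae YJM 789 seeded 1000 cells per well; test concentration not given here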; settings: S. cerevisiae YJM789 growth, higher = more signal, called active from +8 up or from −8 down
[13] = fission yeast growth modulation, primary screen, strain 972, OD600, 24 h, no modulator (AID 1090);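 also: basal condition with compound alone and no growth modifier present; test concentration not given here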; settings: S. pombe 972 growth, higher = more signal, called active from +8 up or from −8 down
[14] = S. cerevisiae growth modulation with rapamycin, primary screen, strain BY4716, OD600, 96 h (AID 1091); settings: higher = more signal, called active from +8 up or from −8 down; also: test concentration not given here
[15] = molecular target: Torsin-1A-interacting protein 2 (Homo sapiens) (UniProt Q8NFQ8); assay: LULL1 binders on small-molecule microarray, primary screen, cell lysate, human LULL1 lysate, 635/667 nm fluorescence (AID 1092); settings: hLULL1 lysate binding, 635 nm fluorescence, higher = more signal;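 also: probe is lysate of COS7 cells overexpressing human LULL1; score merges per-feature 667 nm fluorescence with signal-to-noise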
Torsin-1A-interacting protein 2 (Homo sapiens), sequence (Q8NFQ8 whole entry, looked up): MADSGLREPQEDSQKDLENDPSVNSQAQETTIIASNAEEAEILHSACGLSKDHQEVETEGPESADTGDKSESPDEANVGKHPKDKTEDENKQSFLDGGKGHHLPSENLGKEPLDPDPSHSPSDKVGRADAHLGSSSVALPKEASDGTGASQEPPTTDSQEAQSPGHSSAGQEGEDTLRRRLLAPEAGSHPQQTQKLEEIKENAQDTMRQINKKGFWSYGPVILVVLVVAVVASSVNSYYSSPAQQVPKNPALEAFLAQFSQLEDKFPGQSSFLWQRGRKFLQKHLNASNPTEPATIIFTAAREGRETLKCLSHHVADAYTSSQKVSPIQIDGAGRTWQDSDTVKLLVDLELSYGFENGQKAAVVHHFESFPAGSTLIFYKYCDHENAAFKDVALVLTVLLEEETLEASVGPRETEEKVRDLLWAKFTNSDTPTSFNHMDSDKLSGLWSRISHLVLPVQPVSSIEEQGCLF

[16] = E. coli growth modulation, two-sided OD650, primary screen, E. coli filamentation project, strain DRC41, 24 h (AID 1093); settings: OD650, 24 h, higher = more signal, called active from +8 up or from −8 down;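 also: MC1000 strain lacking acrAB efflux and sulA so SOS filamentation is blocked; test concentration not given here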
[17] = small-molecule microarray binders of probe aLefty2, primary screen, biochemical, biotinylated probe, 635/667 nm fluorescence (AID 1094); settings: higher = more signal;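 also: score merges spot fluorescence near 667 nm with spot signal-to-noise ratio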
[18] = system: Noggin (protein binding on small-molecule microarray); assay: Noggin binders on small-molecule microarray, primary screen, biochemical, 635/667 nm fluorescence (AID 1095); settings: 635 nm fluorescence, higher = more signal;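 also: score merges 667 nm feature fluorescence with signal to noise over triplicate slides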
[19] = molecular target: Neurogenic locus notch homolog protein 3 (Homo sapiens) (UniProt Q9UM47); assay: NOTCH3 binders on small-molecule microarray, primary screen, biochemical, 635/667 nm fluorescence (AID 1096); settings: NOTCH3 binding, 635 nm fluorescence, higher = more signal
[20] = small-molecule microarray binders of probe aEGFR, primary screen, biochemical, biotinylated probe, 635/667 nm fluorescence (AID 1097); settings: higher = more signal;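 also: probe is a biotinylated anti-EGFR antibody binding compounds printed on slides; score combines fluorescence near 667 nm and signal to noise of each spot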

| Compound | composite z-score [1] | composite z-score [2] | composite z-score [3] | composite z-score [4] | composite z-score [5] | composite z-score [6] | composite z-score [7] | z-score [8] | composite z-score [9] | composite z-score [10] | composite z-score [11] | z-score [12] | z-score [13] | z-score [14] | composite z-score [15] | z-score [16] | composite z-score [17] | composite z-score [18] | composite z-score [19] | composite z-score [20] |
| --- | --- | --- | --- | --- | --- | --- | --- | --- | --- | --- | --- | --- | --- | --- | --- | --- | --- | --- | --- | --- |
| COc1cc(CO)cc(I)c1O[C@H]1C=C(C(=O)NCCO)C[C@@H](NCc2ccc(F)cc2)[C@@H]1O | -0.519 | 0.254 | 0.0062 | 1.34 | 0.366 | 0.406 | -0.0461 | -1.14 (inactive) | 0.245 | -0.0645 | 1.07 | 1.41 (inactive) | -9.13 (active) | 0.388 (inactive) | -0.135 | 0.944 (inactive) | -0.109 | 0.938 | 0.305 | -0.128 |
| CC(CO)N1C(=O)[C@@H]2[C@H]3C(=O)OCC=C[C@H]3OC23C=CCN(C(C)(C)C)C(=O)[C@@H]13 (stereo not given in full) | -0.279 | 0.261 | -0.128 | 0.337 | -0.175 | -0.305 | 1.51 | 1.76 (inactive) | -0.415 | -0.0618 | -0.507 | -0.0994 (inactive) | -0.0932 (inactive) | -0.422 (inactive) | -1.25 | -0.607 (inactive) | -0.103 | -0.429 | -0.0056 | -0.0656 |
| COC(=O)C(CC#Cc1ccc2c(c1)[C@]1(C(=O)N2)[C@H](c2ccccc2OCCO)N2[C@H](c3ccccc3)[C@H](c3ccccc3)OC(=O)[C@H]2[C@@H]1C(=O)NC[C@H](O)c1ccccc1)C(=O)OC | -0.881 | 0.711 | -0.0307 | 0.767 | 0.982 | 1.36 | 1.25 | -1.42 (inactive) | -0.158 | -0.4 | 1.54 | 2.51 (inactive) | 1.32 (inactive) | 4.78 (inactive) | 3.25 | 0.282 (inactive) | -0.324 | 1.1 | 1.04 | -0.147 |
| COCCCNC(=O)[C@@]1(Sc2ccc(C)cc2)CC(=O)N(C2CCCCC2)[C@@H]1c1ccc(CO)cc1 | 0.863 | -0.596 | 0.0019 | 0.0381 | -0.957 | -0.113 | -0.119 | -0.721 (inactive) | -0.37 | -0.191 | 1.08 | -0.858 (inactive) | 0.478 (inactive) | -0.874 (inactive) | 2.96 | 0.195 (inactive) | 0.0977 | -0.804 | 0.0236 | -0.221 |
| COCCOC(=O)N1C(=O)[C@@]2(c3ccccc31)[C@H](C(=O)N1CCN(c3ncccn3)CC1)[C@H]1C(=O)O[C@H](c3ccccc3)[C@H](c3ccccc3)N1[C@@H]2c1ccc(O)cc1 | 0.149 | 0.0128 | -0.0136 | 0.879 | 0.186 | 1.36 | 0.335 | -0.79 (inactive) | -0.0574 | 0.0523 | 1.55 | 0.232 (inactive) | 1.07 (inactive) | 1.72 (inactive) | 2.25 | 1.48 (inactive) | -0.122 | 0.161 | 0.679 | -0.184 |
| CCOC(=O)c1ccc(NC(=O)O[C@H]2[C@H](OC(=O)Nc3ccc4c(c3)OCO4)[C@@H](OC(=O)Nc3ccc4c(c3)OCO4)[C@@H](OC)O[C@@H]2CO)cc1 | -0.0691 | 0.816 | 0.0121 | 1.03 | 1.39 | 1.74 | 1.35 | 6.39 (inactive) | 0.474 | -0.318 | 1.53 | 1.38 (inactive) | 2.29 (inactive) | 7.12 (inactive) | 3.27 | 1.15 (inactive) | 0.119 | 1.07 | 1 | 0.0815 |
